Hits are enriched below; roughly 21% of the tested compounds scored in any of these assays.
Cycloheximide cs: counter-screen for Shiga toxin inhibitors: cycloheximide protein synthesis inhibition. 12% of 300,000 active. cell reporter, cycloheximide protein synthesis inhibition counterscreen. max response, %. AID 2314; in the data active = max response mostly above about 13%, no sharp cut-off; inactive = mostly below about 14%; also: read at 38.3 µM for the half of the compounds with a filed dose; 0% is about no effect
NS1 function inh: influenza NS1 inhibition | Potency, µM (titrated, usually from 46.1 µM), for the others: at the top dose activity, positive = more growth | 0.4% of 270,000 active | AID 2326; calls by dose curve; also: potency is read from the fitted curve at half-maximal effect; actives are rising curves; nearly all actives have a fitted effect of over 50% in size
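In this qHTS, NS1 from influenza A is expressed in budding yeast, where it slows growth. Cells are switched from glucose to 2% galactose medium (pH 6.0, -URA), treated with compound, and growth recovery is read at OD600.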
Pf growth 96h: P. falciparum growth inhibition at 96 hour, primary screen for plastid delayed-death inhibitors; Potency, µM (highest dose often 28.7 µM), for the others: at the highest dose activity change, negative = inhibition, usual class: inhibitors; 6.9% of 320,000 active; P. falciparum luciferase reporter growth, 96 h; also: potency is read from the fitted curve at half-maximal effect; % is scaled to controls: 0 for no effect and ±100 for the full control effect
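P. falciparum expressing integrated firefly luciferase, in erythrocytes at 2% hematocrit, 0.05% parasitemia, incubated with compounds 96 h at 37 C, 5% CO2. Growth inhibition read as loss of luminescence; two-generation exposure targets delayed-death apicoplast inhibitors.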
Pf growth 48h: P. falciparum growth inhibition at 48 hours (one generation); 5.9% of 310,000 active; Potency, µM (doses to about 28.7 µM), for inactives: at the highest dose activity change, negative = inhibition, most hits filed as inhibitors; AID 504832; P. falciparum luciferase growth in erythrocytes, 48 h; also: potency is read from the fitted curve at half-maximal effect; % is scaled to controls: 0 for no effect and ±100 for the full control effect
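Parasite viability was followed by luminescence of a genomically integrated firefly luciferase. Cultures held 0.1% parasitemia at 2% hematocrit (final), incubated under 5% CO2 at 37 C.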
Shiga inhibitor: blocks Shiga toxin action in Vero cells | Vero cells, Shiga toxin protein synthesis inhibition reporter | inhibition, % at 38.7 µM | 9.2% of 290,000 active; in the data active = inhibition mostly above about 28%, no sharp cut-off; inactive = mostly below about 43%; also: 0% is about no effect
An asterisk follows results filed as active; i = inactive; ? = inconclusive; / = not tested or not shown; + = active, no number; ! = not confirmed by another sample; [ ] = dose if it differs, or a comment. Unless noted, calls follow the shape of the dose curve; as a rule, active = well fitted inhibition curve with a large enough effect; inconclusive = small, poorly fitted or top-dose-only effect, or another doubt; inactive = no such curve, though single readings can be large or run the other way.

SMILES | Cycloheximide cs | NS1 function inh | Pf growth 96h | Pf growth 48h | Shiga inhibitor
COc1ccc(-n2c(=O)n(Cc3ccccc3)c(=O)c3[nH]cnc32)cc1 | 12 | -2% | ? | 10% | -9
CC1CCC(NC(=O)C2CCC(CNS(=O)(=O)c3ccccc3)CC2)CC1 (stereo unspecified) | 7 | 3% | 20% | -6% | 32
COc1ccc(S(=O)(=O)N2CCOCC2)cc1NC(=O)CN(C)Cc1c(F)cccc1Cl | -1 | / | ? | 7.4µM* | 4
COc1ccccc1CCn1c(N)c(C#N)c2nc3ccccc3nc21 | 2 | 12% | ? | 9.3µM* | 9
O=C(NCCCN1CCC(Cc2ccccc2)CC1)C1CCN(S(=O)(=O)N2CCOCC2)CC1 | -2 | 2% | / | -1% | -1
Cc1ccc(-c2cc(Cc3ccc(F)cc3)c(=O)[nH]n2)cc1 | 20* | -37% | 27% | 6% | 29
N#Cc1ccccc1S(=O)c1ccccc1C(=O)Nc1ccccc1 (stereo unspecified) | -1 | / | -14% | 8% | -8
CCOc1ccc(N2C(=O)c3ccccc3C2=O)cc1 | 8 | 0% | / | 16% | 8
COC(=O)C(=Cc1ccccc1[N+](=O)[O-])C(=O)OC | 8 | -38% | 9.3µM* | ? | -1
Cc1ccc(-c2[nH]ncc2C(=O)c2cccc(F)c2)c(O)c1 | 8.5* | -10% | ? | ? | 28
Cc1ccc(CC(=O)O/N=C(\N)c2cccc([N+](=O)[O-])c2)cc1 | 15* | -15% | 15µM* | 31% | -3
Cc1ccc2nc(NC(=O)CCNS(=O)(=O)c3ccc(Br)s3)sc2c1 | 26* | -54% | 64% | 80% | 67
Cc1cc(C)c2c(=O)[nH]c(SCC(=O)c3ccc(C)c(C)c3)nc2n1 | 6 | / | -18% | 40% | -4
O=C(CSc1nnc(-c2ccncc2)n1-c1ccc(F)cc1)NNC(=O)c1cccc(O)c1 | 8 | 5% | 9% | 14% | -10
CCCCCNCc1cccc(Br)c1 | 2 | -16% | 7% | 2% | -11
CC[n+]1c(-c2ccccc2)c2cc(N)ccc2c2ccc(N)cc21 | -14 | / | 0.003µM*! | 0.048µM* | -19
Cc1cc([N+](=O)[O-])cnc1NC(C)c1ccccc1 (stereo unspecified) | 7 | -14% | 45% | -19% | -10
COc1ccccc1-c1nc(C(=O)NCC2CCCO2)cc2c1[nH]c1ccccc12 (stereo unspecified) | -1 | -33% | 8.3µM* | 9.3µM* | 7
O=C(CCc1ccccc1)N1CCN(c2ccc(F)cc2)CC1 | 0 | -9% | 0% | -5% | -14
Cc1cc(OCC(=O)N2CCCC2)cc(C)c1Cl | 9.4* | -9% | -30% | 32% | -2
Cc1cc(C)cc(C(=O)O/N=C(\N)c2ccc(Br)cc2)c1 | 12 | -12% | / | ? | 16
NC(=O)COC(=O)c1ccccc1OCc1ccccc1Cl | -1 | / | -1% | -12% | -4
Cc1cc(Oc2ccccc2)nc(N)n1 | -1 | 2% | ? | 9% | 14
O=[N+]([O-])c1ccc(NNC(=S)Nc2ccccc2)cc1 | 37* | -80% | / | -56% | 97*
CCOCCCN(C(=O)Cn1nnc(-c2ccc(C)o2)n1)C(C(=O)NC1CCCC1)c1ccc(C)o1 (stereo unspecified) | -6 | -4% | ? | ? | -1
SMILES | Cycloheximide cs | NS1 function inh | Pf growth 96h | Pf growth 48h | Shiga inhibitor
COC(=O)c1c(NC(=O)CSc2nnnn2-c2ccccc2)sc2c1CCC(C)C2 (stereo unspecified) | -3 | 17% | ? | 49% | -1
Cc1ccc(-c2nc3c(c(=O)[nH]c(=O)n3CC(C)C)n2CC(C)C)cc1[N+](=O)[O-] | -2 | -6% | ? | ? | -13
CC(C)n1cnc2cc(NCc3ccccn3)ccc21 | 72* | 5% | / | 149% | 70*
c1ccc2c(c1)CC/C2=N/Nc1nc2ccccc2[nH]1 | 47* | / | ? | 2.6µM* | 119*
COc1cc(/C=N/Nc2ccc(C(=O)O)cc2)ccc1O | 5 | / | 23% | i | -8
Cc1ccc(C(=O)NCC(=O)O)o1 | 5 | / | 22% | 13% | -11
CC1=C(C(=O)Nc2ccc(Cl)cc2)C(c2cccs2)n2nnnc2N1 (stereo unspecified) | -1 | -7% | -14% | ? | -15
O=S(=O)(CCN1CCCCC1)Oc1ccc(Cl)cc1Cl | -1 | -4% | 9% | -2% | 15
O=C(C1CC1)N1CCN(c2ccc(O)cc2)CC1 | -4 | 16% | ? | ? | -5
O=C(COc1ccccc1[N+](=O)[O-])N(Cc1ccco1)C1CCS(=O)(=O)C1 (stereo unspecified) | -2 | 7% | 1% | 12% | 15
O=C(/C=C/c1cccs1)N1CCC2(CC1)Oc1ccc(Cl)cc1C(=O)C21CC(c2cccnc2)=NO1 (stereo unspecified) | -2 | 7% | 12µM* | 13µM* | -8
Cn1nc(C(=O)Nc2sc3c(c2C#N)CCCC3)ccc1=O | 27* | / | 100% | 143% | 67
Cc1cc(N2CCCC2)ccc1NC(=O)COc1ccccc1 | / | / | ? | 15µM* | /
CN(C)/N=C/c1ccc(N2CCOCC2)cc1 | 23* | / | ? | 470% | 45
CCOc1ccc(Cl)cc1S(=O)(=O)N1CCN(c2ccc(F)cc2)CC1 | -3 | -70% | / | 12µM* | -5
CCOc1ccc(OCc2ccc(C(=O)N(CC)CC)cc2)cc1 | 32* | / | -26% | 22% | 122*
COc1ccc(C(=O)Nc2ccc3nc(N4CCN(C)CC4)cc(C)c3c2)c(OC)c1 | -3 | -3% | 30% | 7.4µM* | -4
COc1ccc(CCn2c(-c3ccc(Cl)cc3)n[nH]c2=S)cc1OC | 1 | / | 0% | -1% | -9
Cc1c(Cl)c([N+](=O)[O-])nn1CC(=O)N1CCCc2ccccc21 | 25* | 15% | ? | 35% | -2
O=C(CSc1nnc(CNc2ccc(F)cc2)o1)c1ccccc1 | 21* | 0% | 15% | ? | 32
CCS(=O)(=O)c1ccc(O)c(NC(=O)/C=C/c2ccccc2)c1 | 28* | -3% | 21% | 37% | 73*
COc1ccc(CNC(=O)CC2C(=O)NCCN2CC(C)(C)C)c(OC)c1 (stereo unspecified) | -3 | 7% | 10µM* | -8% | -4
O=C(N/N=C/c1cccc(F)c1)NC1CCCCC1 | 19* | -10% | 0% | 66% | 20
Cc1ccc(-c2nnc(NCc3nc4ccccc4[nH]3)c3ccccc23)cc1S(=O)(=O)N1CCCCC1 | -3 | ? | 13µM* | ? | 8
Clc1ccc(-c2nnc(-c3cccc4ccccc34)o2)cc1Cl | 1 | 1% | 76% | 35% | 10
O=C(COc1cccnc1[N+](=O)[O-])NCCc1ccc(Cl)cc1Cl | 1 | / | -8% | ? | -24
